# Compound activity (PubChem)
# PKA-R2B act: activates the human PKA-R2B holoenzyme complex | P22694+P31323 | activation, % at 11.4 µM | PKA-R2B holoenzyme dissociation, Cy5-IP20 fluorescence polarization; R2B truncated from residue 108, S112A mutant; 0% DMSO only, 100% 113 µM cGMP | AID 504700 | 340,000 tested, 0.079% active;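 active = activation above a cutoff set at the mean over all compounds plus 3 SD, cut at about 18% in these data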;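 note: higher means more holoenzyme dissociation and a rise in polarization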
# PKA-R1A activ: PKA-R1A complex activation; PKA-R1A dissociation, Cy5-IP20 fluorescence polarization; scaled: DMSO 0%, 113 µM cGMP 100%; activation, % at 11.4 µM; 340,000 tested, 0.083% active; AID 504707;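 active = percent activation above the mean of all tested compounds plus 3 SD, cut at about 19% in these data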;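 note: higher means more PKAc released from R1A so a rise in polarization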
# PAFAH1B3 inh: PAFAH1B3 (human) inhibition | 340,000 tested, 0.28% active | inhibition, % at 3.39 µM | Q15102 | recombinant PAFAH1B3, FP-rhodamine probe, fluorescence polarization;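 active = inhibition above the screen-wide average of all tested compounds plus 3 SD, cut at about 25% in these data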
# Target sequence (Q15102 whole entry, looked up): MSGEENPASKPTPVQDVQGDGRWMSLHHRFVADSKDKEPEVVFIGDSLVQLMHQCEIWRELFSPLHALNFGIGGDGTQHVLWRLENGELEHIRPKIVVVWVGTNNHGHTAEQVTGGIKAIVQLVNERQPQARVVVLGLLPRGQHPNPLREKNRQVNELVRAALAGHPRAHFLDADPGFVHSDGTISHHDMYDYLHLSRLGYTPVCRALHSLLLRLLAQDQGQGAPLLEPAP
# pPAFAH FP inh: inhibitors of human plasma PAF acetylhydrolase (pPAFAH). AID 463082. 330,000 tested, 1.5% active. recombinant pPAFAH, FP-rhodamine probe fluorescence polarization. Q13093. inhibition, % at 3.39 µM;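 active = inhibition above the mean inhibition across the screen plus 3 SD, cut at about 25% in these data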;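 note: inhibitors block binding of the rhodamine activity-based probe so polarization drops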
# PAFAH2 FP inh: inhibitors of human PAFAH2; 340,000 tested, 0.99% active; inhibition, % at 3.39 µM; AID 492956; recombinant PAFAH2, FP-rhodamine activity probe, fluorescence polarization;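 active = inhibition above the mean over all tested compounds plus 3 SD, cut at about 30% in these data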;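 note: inhibitors block probe labeling of enzyme so polarization drops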
# PAFAH1B2 FP inh: inhibitors of human PAFAH1B2. P68402. recombinant PAFAH1B2, FP-rhodamine activity probe, fluorescence polarization. inhibition, % at 3.39 µM. 340,000 tested, 1.2% active;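 active = inhibition above the mean of all tested compounds plus 3 SD, cut at about 24% in these data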
# Target sequence (P68402 whole entry, looked up): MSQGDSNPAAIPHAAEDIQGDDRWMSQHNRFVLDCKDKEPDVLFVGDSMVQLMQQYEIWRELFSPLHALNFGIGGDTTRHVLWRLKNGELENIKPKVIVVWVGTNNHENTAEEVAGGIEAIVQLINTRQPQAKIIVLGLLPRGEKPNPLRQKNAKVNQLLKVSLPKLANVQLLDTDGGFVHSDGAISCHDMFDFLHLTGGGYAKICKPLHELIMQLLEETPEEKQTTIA
# Hits are given with their value; - = inactive; . = no result given; ! = a repeat was not active. This is a sample that favours compounds with a hit; in the whole collection about 2.6% have one here.
SMILES,PKA-R2B act,PKA-R1A activ,PAFAH1B3 inh,pPAFAH FP inh,PAFAH2 FP inh,PAFAH1B2 FP inh
COc1ccc(C(=O)OCC(=O)NC(=O)NC2CCCC2)c(O)c1,-,-,-,-,-,-
CCCCCCSc1ccc(-c2nc3ccc(C)cn3c2NCc2ccccc2)cc1,-,-,-,-,-,-
O=C(C[C@H]1C/C=C\C[C@@H](Cc2ccc(F)cc2)C(=O)OC[C@H]2CCCN2C1=O)N[C@H](CO)Cc1ccccc1,-,-,-,-,-,28.5
CCOC(=O)c1oc2ccccc2c1CSc1nnnn1-c1ccccc1,-,-,-,26,-,-
CC(=O)NN1C(=O)/C(=C/c2ccc(C(C)C)cc2)SC1=S,-,-,-,-,-,41.8
O=C(NC1CCCCCC1)c1c(O)nc2sccn2c1=O,-,-,-,-,-,-
O=C(COC(=O)Cc1ccsc1)Nc1ccccc1,-,-,-,26.7,-,-
CCCCn1c(N)c(N(C)C(=O)c2cc3c(s2)CCCCC3)c(=O)[nH]c1=O,-,-,-,-,-,-
COC(=O)CN1C(=S)N(c2ccc(Cl)cc2)C(=O)C1CC(=O)Nc1ccccc1 (stereo not drawn),-,-,-,-,-,-
CCCCSCc1nc2nc(Cl)c(Cl)nc2[nH]1,-,-,.,.,.,.
CC(NC(=O)C1CC(=O)N(c2ccc3c(c2)OCCO3)C1)c1ccccc1 (stereo not drawn),-,-,.,.,.,.
O=C(Nc1ccc(C(=O)N2CCOCC2)cc1)c1ccccc1Cl,-,-,.,.,.,.
COc1ccc(CCN2C(=O)CSC2c2ccc(F)cc2)cc1 (stereo not drawn),-,-,-,-,-,26
COc1ccc(Br)cc1C1Nc2cccc3cccc(c23)N1,-,-,-,-,-,-
CSC(=Nc1ccccc1)C(C#N)c1nc2ccccc2[nH]1 (stereo not drawn),-,-,-,31,-,-
CCN1CCC[C@H]1CNCCCn1cnc2c(SC)ncnc21,-,-,.,.,.,.
COc1ccccc1CNC(=O)/C=C/c1ccc(S(=O)(=O)NCc2ccco2)cc1,-,-,-,25,-,-
Oc1ccc(/C=N/N2CCN(C3c4ccccc4-c4ccccc43)CC2)cc1O,-,-,-,33.2,-,-
CN(CC(=O)Nc1ccc(F)cc1)C(=O)COC(=O)c1cc(Br)c(Br)s1,-,-,-,.,-,24
O=C(NNC(=O)c1ccc(F)c(S(=O)(=O)N2CCOCC2)c1)c1ccc([N+](=O)[O-])cc1,-,-,-,-,-,-
Cc1ccccc1OCC(=O)NCCNC(=O)c1ccccn1,-,-,-,-,-,-
NS(=O)(=O)c1cccc(NC(=O)COC(=O)CSCc2ccccc2)c1,-,-,-,28,-,-
O=C(NCc1ccco1)c1cc2c(s1)CSC2,.,.,.,28,.,.
O=C(NN1C(=O)/C(=C\c2cccnc2)SC1=S)C(c1ccccc1)c1ccccc1,-,-,-,-,-,29
CCCN(C(=O)c1cc(Cl)nc2ccccc12)C1CCS(=O)(=O)C1 (stereo not drawn),-,-,-,-,-,-
SMILES,PKA-R2B act,PKA-R1A activ,PAFAH1B3 inh,pPAFAH FP inh,PAFAH2 FP inh,PAFAH1B2 FP inh
O=c1c2c(nc3cc(-c4ccc(Cl)cc4)[nH]n13)CCS2,-,-,-,-,-,31.6
COc1cc(C(=O)OCCc2cc3ccccc3c(=O)o2)cc(OC)c1OC,-,-,-,-,-,-
COc1ccc(C(=O)COC(=O)c2ccc(OC)c(OC)c2)cc1OC,-,-,-,-,-,-
CCN1CCN(c2cc(C)c3cc(NC(=O)c4cc(OC)cc(OC)c4)ccc3n2)CC1,-,-,-,29,-,-
Cc1ccccc1N1CCN(CC(=O)Nc2ccccc2C(=O)NC2CC2)CC1,-,-,-,-,-,-
O=C(OCc1nc2ccccc2s1)c1ccc(Br)s1,-,-,-,-,-,-
COc1ccc(NS(=O)(=O)c2cccc(C(=O)NNC(=O)c3cc(S(N)(=O)=O)ccc3OC)c2)cc1,-,-,-,24.8,-,-
CCOC(=O)/C(C#N)=C/c1cc(C)n(-c2ccc(C)cc2)c1C,-,-,-,26,-,-
O=C(COc1ccc(Cl)cc1)NNC(=O)C(=O)N1CCCCC1,-,-,-,-,-,31
COc1ccc([C@@H]2CC=C(C(=O)O)[C@H](c3ccc(F)cc3)N2S(=O)(=O)c2ccc(Cl)cc2)cc1,-,-,-,-,-,29
O=C1C=CC(O)(c2cc(=O)c3c(O)cc(O)cc3o2)C=C1,-,-,-,-,-,-
N#Cc1ccc(-c2ccc(OCC3CNC(=O)O3)cc2)cc1 (stereo not drawn),-,-,-,-,-,-
CCOC(=O)Cn1c(=O)oc2cc(S(=O)(=O)Nc3ccc(F)cc3)ccc21,-,-,-,28,-,-
CN(C(=O)COc1cc(=O)n(C)c2ccccc12)c1cccc(Cl)c1,-,-,-,28,-,-
NC(=NCCc1ccc(Cl)cc1)NS(=O)(=O)c1ccc(F)cc1,-,-,-,-,-,48.9
CSc1nc(N)nc(SCCS(=O)(=O)c2ccc(Cl)cc2)c1C#N,-,-,-,-,-,25
COc1ccccc1CNC(=O)c1n[nH]c2ccccc12,-,-,-,28,-,-
O=C(CCC1CCCN(C(=O)CCCc2ccccc2)C1)N1CCN(c2ccccn2)CC1 (stereo not drawn),-,-,-,25.5,-,-
COc1ccc(NS(=O)(=O)c2cccc(C(=O)N/N=C/c3c(F)c(F)c(F)c(F)c3F)c2)cc1,-,-,-,.,-,-
CCOc1c2ccc(C(=O)NCCc3ccc(C)cc3)cc2nn1CC,-,-,-,-,-,-
COc1ccccc1NC(=O)c1ccc(NC(=O)COC(=O)C(C)C)cc1,-,-,-,-,-,-
O=S(=O)(c1ccc2c(c1)CCCN2)N1CCCC1,-,-,-,-,-,-
COc1cccc(NC(=O)/C=C/c2ccco2)c1,-,-,-,-,-,-
Cc1cccc(Oc2ccccc2NC(=O)C2=COCCO2)c1,-,-,-,-,-,-
COC(=O)c1c(C)[nH]c(C(=O)COC(=O)CCNS(=O)(=O)c2cccc(C(F)(F)F)c2)c1C,-,-,-,33,-,-
NS(=O)(=O)c1ccc(CNS(=O)(=O)c2ccc(Cl)nc2)cc1,-,-,-,-,-,-
COc1ccc(CNC(=O)COC(=O)c2ccc(C(=O)c3ccccc3)cc2)cc1,-,-,-,31,-,-
